In PubChem BioAssay (NCATS):
Several values for one entry are separate records, joined by “and”; a condition that tells them apart may be missing. Identical values can stand only once. Records with an inconclusive call do not appear. Activity calls are given as the source filed them. Unless noted, calls come from the whole dose curve; as a rule, active = well fitted curve in the direction sought with a large enough effect; inconclusive = small, poorly fitted or top-dose-only effect, or another doubt; inactive = no such curve, though single readings can be large; an effect the other way counts as inactive or inconclusive.

What was measured:
[1] = target: N-terminal Xaa-Pro-Lys N-methyltransferase 1 (Homo sapiens) (UniProt Q9BV86); assay: Confirmatory qHTS for Inhibitors of N-terminal methyltransferase 1 (NTMT1): MTaseGlo Assay (AID 1645874); note: nearly all actives have a fitted effect of over 65% in size
Chain of N-terminal Xaa-Pro-Lys N-methyltransferase 1 (Homo sapiens) (Q9BV86 whole entry, looked up): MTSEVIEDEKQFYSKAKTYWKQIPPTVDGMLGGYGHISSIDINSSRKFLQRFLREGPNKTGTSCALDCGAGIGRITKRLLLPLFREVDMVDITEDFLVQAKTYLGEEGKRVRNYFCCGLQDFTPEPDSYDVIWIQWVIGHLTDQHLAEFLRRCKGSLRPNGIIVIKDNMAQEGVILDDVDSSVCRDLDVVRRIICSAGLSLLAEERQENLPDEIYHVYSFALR
In short: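 Enzyme mix (125 nM NTMT1, 100 uM SAM) + compound, 15 min RT; + 1 uM SPKRIA, 30 min RT, dark; MTase-Glo reagent 30 min, detection solution 30 min; luminescence. % inhibition vs no-enzyme/DMSO controls, 4-parameter Hill fit.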

[2] = target: Cytochrome P450 2C9 (Homo sapiens) (UniProt P11712); assay: Cytochrome P450 family 2 subfamily C member 9 (CYP2C9) small molecule antagonists: luciferase biochemical (cell-free) qHTS assay (AID 1645842; active = well fitted curve in the direction sought with a large enough effect in the repeat runs; an effect the other way counts as inactive or inconclusive; note: nearly all actives have a fitted effect of over 55% in size; for activity change, negative = inhibition: % is set by controls: 0 for no effect and ±100 for the full control effect)
Chain of Cytochrome P450 2C9 (Homo sapiens) (P11712 whole entry, looked up): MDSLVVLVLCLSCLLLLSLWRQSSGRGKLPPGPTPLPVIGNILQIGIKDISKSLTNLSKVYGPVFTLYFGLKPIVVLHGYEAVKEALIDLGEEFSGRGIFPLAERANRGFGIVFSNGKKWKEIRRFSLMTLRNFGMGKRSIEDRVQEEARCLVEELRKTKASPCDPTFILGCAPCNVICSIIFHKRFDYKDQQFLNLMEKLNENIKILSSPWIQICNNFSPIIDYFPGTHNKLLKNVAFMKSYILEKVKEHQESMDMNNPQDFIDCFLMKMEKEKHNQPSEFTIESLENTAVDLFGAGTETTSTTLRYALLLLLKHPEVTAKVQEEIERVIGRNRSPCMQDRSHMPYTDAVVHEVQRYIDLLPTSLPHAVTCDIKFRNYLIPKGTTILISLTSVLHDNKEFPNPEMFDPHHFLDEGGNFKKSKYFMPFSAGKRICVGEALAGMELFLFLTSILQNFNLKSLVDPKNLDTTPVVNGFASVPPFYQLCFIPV
In short: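 P450-Glo CYP2C9 system: proluciferin substrate with enzyme in mix containing 0.4% BSA, 10 min at room temperature, then NADPH regeneration solution added and incubated 1 h at 37C. Detection reagent stopped reaction; luminescence read after 20 min as RLU.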

[3] = Primary qHTS for inhibitors of nuclear receptor binding SET domain protein 2 (NSD2) in an isogenic RCH-ACV NSD2 p.E1099K mutant (9B) (AID 1645876); note: nearly all actives have a fitted effect of over 70% in size
[4] = Primary qHTS for inhibitors of nuclear receptor binding SET domain protein 2 (NSD2) in an RCH-ACV wild type WT cells (2C) (AID 1645877); note: nearly all actives have a fitted effect of over 70% in size
[5] = target: Catechol O-methyltransferase (Homo sapiens) (UniProt P21964); assay: Confirmatory Screen for Target Class Profiling of Small Molecule Inhibitors of Methyltransferases (AID 1745852; calls by dose curve; for activity change, negative = inhibition: % is set by controls: 0 for no effect and ±100 for the full control effect); conditions: MTase-Glo luminescence, SAH detection, recombinant enzyme; measured here: COMT max response; stronger effect = lower value
Chain of Catechol O-methyltransferase (Homo sapiens) (P21964 whole entry, looked up): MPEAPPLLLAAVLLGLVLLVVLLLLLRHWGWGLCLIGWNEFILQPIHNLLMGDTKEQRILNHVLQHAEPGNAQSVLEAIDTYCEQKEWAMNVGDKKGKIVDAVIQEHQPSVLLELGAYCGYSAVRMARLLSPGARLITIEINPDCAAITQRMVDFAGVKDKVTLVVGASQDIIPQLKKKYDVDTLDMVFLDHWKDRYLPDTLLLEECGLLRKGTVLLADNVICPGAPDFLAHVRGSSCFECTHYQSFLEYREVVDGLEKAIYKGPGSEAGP

[6] = target: Guanidinoacetate N-methyltransferase (Homo sapiens) (UniProt Q14353); assay: as above; conditions: activity change, negative = inhibition: at 57.3 µM (top of the series) unless noted
[7] = target: Nicotinamide N-methyltransferase (Homo sapiens) (UniProt P40261); assay: as above; conditions: MTase-Glo luminescence, SAH detection, recombinant enzyme; measured here: NNMT max response; stronger effect = lower value
Chain of Nicotinamide N-methyltransferase (Homo sapiens) (P40261 whole entry, looked up): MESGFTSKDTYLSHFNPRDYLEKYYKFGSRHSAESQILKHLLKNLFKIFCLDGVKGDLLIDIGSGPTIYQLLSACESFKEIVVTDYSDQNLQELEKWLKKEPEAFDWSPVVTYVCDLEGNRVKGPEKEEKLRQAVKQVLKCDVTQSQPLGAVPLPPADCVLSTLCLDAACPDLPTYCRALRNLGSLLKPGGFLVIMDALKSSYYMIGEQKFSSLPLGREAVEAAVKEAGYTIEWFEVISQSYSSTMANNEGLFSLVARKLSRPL

[8] = target: Phenylethanolamine N-methyltransferase (Homo sapiens) (UniProt P11086); assay: as above; conditions: MTase-Glo luminescence, SAH detection, recombinant enzyme; measured here: PNMT max response; stronger effect = lower value
Chain of Phenylethanolamine N-methyltransferase (Homo sapiens) (P11086 whole entry, looked up): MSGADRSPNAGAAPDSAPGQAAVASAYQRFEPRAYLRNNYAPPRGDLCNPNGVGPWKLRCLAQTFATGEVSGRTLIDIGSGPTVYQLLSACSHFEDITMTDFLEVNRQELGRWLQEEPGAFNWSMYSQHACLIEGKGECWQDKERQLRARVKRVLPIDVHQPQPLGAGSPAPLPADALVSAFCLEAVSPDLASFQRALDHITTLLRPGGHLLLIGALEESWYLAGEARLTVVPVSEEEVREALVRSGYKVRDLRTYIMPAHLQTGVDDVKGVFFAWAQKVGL
Potency is the fitted concentration of half-maximal effect.

O=C(O)c1cc(N(Cc2ccc(C3CCCCC3)cc2)C(=O)c2ccc(Oc3ccccc3)cc2)ccc1O
Potency [1]: 30.8 µM (active)

Cn1ncc(Cl)c1-c1cc(C(=O)N[C@H](CN)Cc2ccc(F)c(F)c2)sc1Cl
Potency [2]: 13.5 µM (active) | Potency [3]: 1.63 µM (active) and 1.05 µM (active) | Potency [4]: 2.05 µM (active) and 1.05 µM (active)

CCN(CC)C(=O)C(c1ccccc1)N1CCN(c2ccc(NC(=O)c3ccccc3-c3cccnc3)cc2F)CC1 (stereo not given)
Potency [2]: 9.52 µM (active) | Potency [3]: inactive | Potency [4]: inactive

Cc1cc(-c2cc(OC(=O)c3ccccc3)ccc2Cl)cc2nnc(Nc3ccc(OCCN4CCCC4)cc3)nc12
Potency [2]: inactive | Potency [3]: 12.9 µM (active) | Potency [4]: 7.96 µM (active)

CCCc1cc(C)[nH]c(=O)c1CNC(=O)c1cc(-c2ccc(N3CCN(C(C)C)CC3)nc2)cc2c1cnn2C(C)C
Potency [2]: 10.7 µM (active) | Potency [3]: 11.5 µM (active) and 7.42 µM (active) | Potency [4]: 11.5 µM (active) and 5.25 µM (active)

O=C(Nc1ccc2[nH]nc(-c3ccncc3)c2c1)[C@@H]1CCN(CC(=O)N2CCN(c3ccc(-c4ncccn4)cc3)CC2)C1
Potency [2]: 6.74 µM (active) and 1.69 µM (active) | Potency [3]: 9.16 µM (active) and 14.8 µM (active) | Potency [4]: 10.3 µM (active) and 11.8 µM (active)

O=S(=O)(Nc1ccccc1N1CCCCC1)c1ccc(Cl)s1
Potency [2]: 5.35 µM (active) | Potency [3]: inactive | Potency [4]: inactive

COc1ccc(NC(=O)c2ccc(-c3ccc(C(=N)N)cc3C)cc2)cc1N1CCN(C)CC1
Potency [2]: inactive | Potency [3]: inactive | activity [5]: -5.44% | activity change, negative = inhibition [6]: 2.76% | activity [7]: -3.54% | activity [8]: -6.51%

Cc1c(OCc2cccc(-c3ccc(C(=O)O)cc3)c2)cc2c(c1C)C(=O)C(C1CCCC1)C2 (stereo not given)
Potency [2]: 19 µM (active) | Potency [3]: inactive | Potency [4]: inactive | activity [5]: -4.94% | activity change, negative = inhibition [6]: -6.27% | activity [7]: -40.4% | activity [8]: -6.25%

CC(C)CCNC(=O)c1ccc2c(c1)nc(Nc1n[nH]c3ccc(-c4ccccc4OC(F)(F)F)cc13)n2C1CCC(O)CC1 (stereo not given)
Potency [2]: 9.52 µM (active) | Potency [3]: 10.3 µM (active) | Potency [4]: 14.5 µM (active)

CC(=O)NC(C)c1cnc(-c2cnc(Oc3ccc(OC(C)C)cc3)s2)s1 (stereo not given)
Potency [2]: 9.52 µM (active) | Potency [3]: 10.3 µM (active) | Potency [4]: 8.17 µM (active)

C=CC(=O)Nc1cccc(Nc2nc(Nc3ccc(OCCOC)cc3)ncc2F)c1
Potency [2]: 3.38 µM (active) | Potency [3]: 3.72 µM (active) | Potency [4]: 3.72 µM (active) | activity [5]: -40.1% | Potency [6]: 27.1 µM (active) | activity [7]: -65.2% | activity [8]: -40.1%

COc1cc2c(cc1OC)CN(C(=O)/C=C/c1c(-c3ccccc3)n(C)c3ncccc13)CC2
Potency [2]: 0.268 µM (active) | Potency [3]: 8.17 µM (active) | Potency [4]: 11.5 µM (active) | activity [5]: -6.33% | activity change, negative = inhibition [6]: -4.03% | activity [7]: -30.5% | activity [8]: -5.99%

C=CC(=O)Nc1ccc2ncnc(Nc3cccc(Br)c3)c2c1
Potency [2]: 3.38 µM (active) | Potency [3]: 4.68 µM (active) | Potency [4]: 4.17 µM (active) | activity [5]: -59.2% | Potency [6]: 19.2 µM (active) | activity [7]: -38.9% | activity [8]: -49.9%

CCN(CC)C(=O)c1ccc(Nc2nc(OCC3CCCCC3)c3[nH]cnc3n2)cc1
Potency [2]: 10.7 µM (active) | Potency [3]: 3.65 µM (active) | activity [5]: -18.1% | Potency [6]: 30.4 µM (active) | activity [7]: -75.3% | activity [8]: -18.4%
